Assay outcomes deposited in PubChem BioAssay by several laboratories.
ABCB6 inh MLPCN: blocks the human ABCB6 transporter | AID 602162 | fluorescence ratio to DMSO, % at 10 µM | 0.19% of 360,000 active | K562-ABCB6 porphyrin accumulation, flow cytometry, 1 h; active compounds read low | Q9NP58;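 active = fluorescence ratio to DMSO below 75%, the collection mean minus 3 SD; inconclusive = too few cells collected in the well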;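 also: signal is porphyrin accumulated inside mitochondria; lower ratio means ABCB6 inhibition with less porphyrin fluorescence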
Target sequence (Q9NP58 whole entry, looked up): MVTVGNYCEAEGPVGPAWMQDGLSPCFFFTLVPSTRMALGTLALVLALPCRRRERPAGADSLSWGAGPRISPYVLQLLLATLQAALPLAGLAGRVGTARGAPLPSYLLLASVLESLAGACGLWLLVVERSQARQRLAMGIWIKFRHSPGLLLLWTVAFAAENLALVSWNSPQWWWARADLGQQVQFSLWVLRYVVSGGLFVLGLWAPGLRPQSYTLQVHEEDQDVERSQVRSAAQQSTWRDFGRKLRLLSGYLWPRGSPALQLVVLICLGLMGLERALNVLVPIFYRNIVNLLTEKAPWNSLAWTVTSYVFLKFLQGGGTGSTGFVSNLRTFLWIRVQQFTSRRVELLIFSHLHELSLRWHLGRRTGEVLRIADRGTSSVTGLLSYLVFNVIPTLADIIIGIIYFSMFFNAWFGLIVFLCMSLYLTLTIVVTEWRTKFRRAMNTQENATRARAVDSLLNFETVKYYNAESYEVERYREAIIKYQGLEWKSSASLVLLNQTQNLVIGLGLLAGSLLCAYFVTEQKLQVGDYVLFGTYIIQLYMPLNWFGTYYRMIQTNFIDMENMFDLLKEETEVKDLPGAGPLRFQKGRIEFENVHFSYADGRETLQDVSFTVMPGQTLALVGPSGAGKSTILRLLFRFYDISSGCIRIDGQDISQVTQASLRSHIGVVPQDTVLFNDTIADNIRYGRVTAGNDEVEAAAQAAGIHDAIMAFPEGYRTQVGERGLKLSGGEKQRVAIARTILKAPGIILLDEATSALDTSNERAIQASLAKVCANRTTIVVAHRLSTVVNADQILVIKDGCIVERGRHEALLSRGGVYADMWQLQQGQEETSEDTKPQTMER
Myeloid diff 2: myeloid differentiation induction. ER-HoxA9 myeloid progenitors, lysozyme-GFP differentiation, flow cytometry. calls only at 10 µM. 1% of 360,000 active. AID 624256;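 active = normalized GFP-positive differentiation at or above the plate's own cutoff, the solvent-only control mean plus 3 SD; inconclusive = no clear call, values can overlap the other calls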;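 also: cells exposed to compound for four days before flow analysis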
hiPSC survival: hiPSC single-cell survival enhancement; ATPlite luminescence; 100% = ROCK inhibitor wells, 0% = DMSO; survival enhancement, % at 20 µM; 0.044% of 360,000 active; AID 602274; in the data active = survival enhancement above about 18%;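 also: cells exposed to compounds for 16 hours before the ATP read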
beta cell repl: MIN6 beta-cell proliferation induction; MIN6 cells proliferation, ATPlite luminescence, 48 h; cells starved in 0.2% serum; 100% = growth in 10% serum; proliferation, % at 10 µM; 0.29% of 330,000 active;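 active = compounds whose signal lies at least 3.5 SD above the mean of all wells on their plate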
H9c2 protect: protects H9c2 cardiomyocytes from peroxide injury | AID 588492 | protection from H2O2 cell death, % at 20 µM | 0.63% of 360,000 active | H2O2 injury protection, ATPLite, 2 h;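 active = compounds giving at least 50% protection of heart cells from peroxide-induced death in the single-dose screen, raw or plate-pattern-corrected value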
Large screens that a line does not name were inactive; ! = repeats disagree. Rows were chosen to be rich in hits. Some 2.2% of all compounds tested hit in one or more screens of this group.

COc1cccc(NC(=O)COc2cccc3c2CCNC3=O)c1	H9c2 protect 56
COc1ccc(-c2nn3c(-c4ccco4)nnc3s2)cc1OC	H9c2 protect 77
Fc1cccc(-n2cc(-c3ccccc3)c3c(=S)nc[nH]c32)c1	H9c2 protect 64
CN(C)c1ccc(/C=C(/C#N)C(=O)Nc2nc3c(s2)CCN(Cc2ccccc2)C3)cc1	Myeloid diff 2 active (no result: beta cell repl)
CCOc1ccccc1NC(=O)c1sc2ncn(CC(=O)N3CCOCC3)c(=O)c2c1C	none
CC1(C)Cc2nc3sc(C(=O)NCCCO)c(N)c3cc2CS1	none
CCN(CC)C1=CC2=CC(=C(C#N)C#N)CCC2CC1 (configuration not stated)	Myeloid diff 2 active
COc1ccc(-c2csc(NC(C)c3nc4cc(Cl)c(Cl)cc4n3CCOCCO)n2)cc1 (configuration not stated)	none
O=C(NCCN1CCN(c2ccccc2)CC1)c1cccn2c(=O)c3ccccc3nc12	none
C=CCn1cnc2c(c1=O)c1nc3ccccc3nc1n2/N=C/c1cccc(OC)c1OC	H9c2 protect 74
O=C(O)C(C(O)c1ccccc1)[n+]1ccccc1 (configuration not stated)	none
Cc1ccc(S(=O)(=O)N2C[C@H]3n4c(=O)ccc(=O)n4C[C@H](OC(=O)NC4CC4)[C@@]3(O)C2)cc1	Myeloid diff 2 active (no result: beta cell repl)
CCOC(=O)N1CCN(C(=O)c2ccc(N(Cc3ccc(C)cc3)S(C)(=O)=O)cc2)CC1	none
COC1=C(Nc2ccc(O)cc2)C(=O)c2ccccc2C1=O	Myeloid diff 2 active
Cc1ccc(NC(=O)CC2SC(=NCC3CCCO3)NC2=O)cc1Cl (configuration not stated)	none
C=CCn1c(COc2ccc(F)cc2)nnc1SCC(=O)NC1CCCC1	none
O=C(OCCOc1ccc(Cl)cc1)c1cc(S(=O)(=O)N2CCCCC2)ccc1N1CCOCC1	none (no result: beta cell repl)
CC(=O)Nc1ccc(NC(=O)COC(=O)c2ccc([N+](=O)[O-])o2)cc1	none
COc1cc(-c2cc(C(=O)Nc3ccc(S(=O)(=O)NCc4ccco4)cc3)c3ccccc3n2)cc(OC)c1OC	H9c2 protect 61.2
COc1ccc(/C=N\NC(=O)c2ccccc2)cc1COc1ccccc1	none
COc1ccc(C=CC(=O)c2ccc3cc(OC)c(OC)cc3c2)cc1OC	Myeloid diff 2 inconclusive, H9c2 protect 53 (no result: beta cell repl)
O=C(CCC(F)(F)F)N1CCCC(CO)(CCc2ccccc2)C1 (configuration not stated)	none
Cc1[nH]oc(=O)c1N=Nc1ccc2[nH]c(=O)[nH]c2c1	ABCB6 inh MLPCN 71.0
COc1ccc(NC(=O)Nc2ccccc2F)c([N+](=O)[O-])c1	none
COc1cccc(CN2CCN(C(=O)c3cc(-c4cccnc4)nc4ccc(C)cc34)CC2)c1	H9c2 protect 49.8
O=C(Nc1ccccc1)N(CCCN1CCOCC1)Cc1ccccc1F	none
COc1cc2c(c(OC)c1OC)-c1c(cc3c(c1OC)OCO3)[C@@H](OC(C)=O)[C@H](C)[C@H](C)C2	none
COc1ccc([C@H]2C(C#N)=C([S-])N[C@](C)(O)[C@@H]2[n+]2ccccc2)cc1	Myeloid diff 2 active (no result: beta cell repl)
Cc1cc(C(=O)N/N=C/c2ccc(-c3ccc([N+](=O)[O-])cc3Cl)o2)n[nH]1	none
Cc1ccc(O)c(NC(=O)c2ccc3c(c2)C(=O)N(Cc2cccnc2)C3=O)c1	Myeloid diff 2 active
O=C(OCCOc1ccccc1F)c1cccc(S(=O)(=O)N2CCOCC2)c1	Myeloid diff 2 active
CCN(CC)c1ccc(/C=N/N=C(c2ccccc2)c2ccccc2)c(O)c1	Myeloid diff 2 active
COc1ccc(CNC(=O)C(C)n2nc(C)c3c(C)n(-c4ccc(C)cc4)nc3c2=O)cc1 (configuration not stated)	none
O=C(O)CSCC(=O)N1CCCN(c2nccc(C(F)(F)F)n2)CC1	none
CCOc1ccc(-c2[nH]ncc2Oc2ccccc2OCC)c(O)c1	none
O=C(COC(=O)c1ccc([N+](=O)[O-])o1)Nc1cccc(S(=O)(=O)N2CCCCC2)c1	H9c2 protect 53
O=C(Cn1ncc2c([nH]c3ccccc32)c1=O)Nc1ccc(CN2CCCCC2)cc1	Myeloid diff 2 active
Cc1ccc(S(=O)(=O)N2C[C@H]3n4c(=O)ccc(=O)n4C[C@H](OC(=O)Nc4c(C)noc4C)[C@@]3(O)C2)cc1	none (no result: beta cell repl)
O=C(Nc1ccnn1C1CCN(CC2CC=CCC2)CC1)c1ccccc1Cl (configuration not stated)	none
O=C(CNC(=O)c1[nH]cnc1C(=O)NC(c1ccccc1)c1ccccc1)OCc1ccccc1	H9c2 protect 58
COc1ccc(-c2cc(C(=O)N3CCN(c4ccccn4)CC3)c3ccccc3n2)cc1	Myeloid diff 2 active (no result: beta cell repl)
CCc1ccccc1N(CC)C(=O)c1cn(C)c(=O)c2cc(OC)c(OC)cc12	none
Cc1nc2ncnn2c(C)c1Cc1cccc(C(F)(F)F)c1	Myeloid diff 2 active
Cc1noc(C)c1COC(=O)COc1ccc2c(C)cc(=O)oc2c1	H9c2 protect 60
COc1ccc(N2CC(C(=O)NCc3ccccc3)CC2=O)cc1 (configuration not stated)	none
CCOc1ccc2nc(NC(=S)N(C)C)sc2c1	Myeloid diff 2 active
Cc1cc(C)n(-c2nc3ccccc3nc2N2CCC(C)CC2)n1	none
Cc1ccc(-n2cc(-c3ccccc3)c3c(N4CCOCC4)ncnc32)cc1	H9c2 protect 57 (no result: beta cell repl)
O=C(CC1C(=O)NCCN1Cc1cccc(C(F)(F)F)c1)NC1CCOCC1 (configuration not stated)	none
COc1cccc(-c2cc3nc(C)c(C)c(N4CCN(C(=O)c5ccoc5)CC4)n3n2)c1	H9c2 protect 55.6 (no result: beta cell repl)
Cc1ccc(C(=O)OC(C)C(=O)NCc2ccc3c(c2)OCO3)cc1S(=O)(=O)N1CCOCC1 (configuration not stated)	none
CNC(=O)c1ccc(-c2sc3nc(N4CCOCC4)c4c(c3c2N)CC(C)(C)OC4)o1	H9c2 protect 97
CNC(=O)c1cc(C(=O)c2ccc(C(F)(F)F)cc2F)c[nH]1	none
CCCCn1c(NC(=O)c2ccco2)c(S(=O)(=O)c2ccc(C)cc2)c2nc3ccccc3nc21	Myeloid diff 2 active (no result: beta cell repl)
COc1ccc2[nH]c(=O)c(CN(C3CCCCC3)C(c3nnnn3Cc3ccco3)C(C)C)cc2c1 (configuration not stated)	H9c2 protect 95
CCN(CC)c1ccc(/C=N/N(c2ccccc2)c2ccccc2)c(O)c1	none
CCOC(=O)C1=C(C)NC(C)=C(C(=O)OCC)C1C(=O)OCC(=O)N1CCc2ccccc21	none
CC(=O)NCC(=O)OCC(=O)c1ccccc1	Myeloid diff 2 active
COc1cccc(NC(=O)N(C)C[C@@H]2Oc3cc(Br)ccc3S(=O)(=O)N([C@@H](C)CO)C[C@H]2C)c1	none (no result: beta cell repl)
COc1ccc(/C=C/c2ccc3cccc(O)c3n2)cc1Br	H9c2 protect 62
COc1ccc(C(=O)n2nc(-c3ccco3)nc2N)cc1	none
O=C(NCCN1CCN(c2ccccc2F)CC1)c1cccn2c(=O)c3ccccc3nc12	H9c2 protect 71
Cc1cc(=O)oc2cc(O[C@@H]3O[C@H](CO)[C@H](O)[C@H](O)[C@H]3O)ccc12	none
CCCCCCCNC(=O)C1(CC2CC(c3ccccc3)=NO2)CCN(C(=O)OC(C)(C)C)CC1 (configuration not stated)	none
Cc1cccc(C(=O)NC(=S)Nc2ccc(Cc3ccncc3)cc2)c1	none
Cc1ccc(-n2cc(-c3ccccc3)c3c(=O)[nH]cnc32)cc1	none
O=C(Nc1nc2ccccc2n1Cc1ccccc1)c1ccco1	H9c2 protect 58.0
